# Mtb betalactam = beta-lactam sensitization of Mtb H37Rv; M. tuberculosis H37Rv growth with meropenem, percent inhibition; inhibition, % at 25 µM; 330,000 compounds, 0.27% hits; AID 434955; call rule not given here;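 note: growth measured after seven days incubation then overnight dye step; 0% = bacteria only wells and 100% = bacteria with antibiotic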
# Rv3671c protease = inhibits the M. tuberculosis serine protease Rv3671c; P9WHR9; inhibition, % at 5.96 µM; 320,000 compounds, 0.048% hits; in the data active = inhibition above about 38%;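 note: extracellular domain of Rv3671c used as enzyme; 0% = enzyme with DMSO and 100% = no enzyme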
# FBA Mtb inh = inhibitors of M. tuberculosis fructose-bisphosphate aldolase. inhibition, % at 1 µM. AID 588726. P9WQA3. purified M. tuberculosis FBA, fluorescence read-out. 360,000 compounds, 2.3% hits;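 note: 0% = vehicle and 100% = reference inhibitor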
# Target sequence (P9WQA3 whole entry, looked up): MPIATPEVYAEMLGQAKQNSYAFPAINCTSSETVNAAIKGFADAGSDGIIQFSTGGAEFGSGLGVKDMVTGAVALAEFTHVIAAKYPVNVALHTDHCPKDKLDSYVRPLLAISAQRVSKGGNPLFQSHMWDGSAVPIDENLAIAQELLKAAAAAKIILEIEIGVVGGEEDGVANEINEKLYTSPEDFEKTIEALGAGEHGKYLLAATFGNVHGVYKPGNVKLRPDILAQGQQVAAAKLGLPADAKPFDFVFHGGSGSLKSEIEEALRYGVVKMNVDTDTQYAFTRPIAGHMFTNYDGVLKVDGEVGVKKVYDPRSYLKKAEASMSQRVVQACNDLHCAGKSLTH
# GDH-TPI counter-1 = counter-screen for M. tuberculosis FBA inhibitors: GDH-TPI coupled enzymes | inhibition, % at 4.8 µM | 360,000 compounds, 1.2% hits | GDH-TPI coupled enzyme counterscreen, NADH absorbance | AID 588335; in the data active = inhibition above about 30%;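 note: 0% = DMSO wells and 100% = wells lacking the enzyme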
# UGM FP inh = Mtb UDP-galactopyranose mutase inhibition; P9WIQ1; purified UGM, fluorescence polarization probe displacement; inhibition, % at 10 µM; 320,000 compounds, 0.06% hits; in the data active = inhibition above about 10%, passing the limit was not always enough
# Mtb FBA confirm = confirmation of M. tuberculosis fructose-bisphosphate aldolase inhibitors; shares compounds with FBA Mtb inh; purified M. tuberculosis FBA, fluorescence read-out; inhibition, % at 1 µM; 5,600 compounds, 78% hits; AID 651616;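 note: 0% = vehicle wells and 100% = reference inhibitor wells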
# GDH-TPI counter-2 = GDH-TPI inhibition counter-screen for FBA inhibitors | shares compounds with FBA Mtb inh | GDH-TPI coupled enzyme counterscreen, fluorescence | inhibition, % at 1 µM | 5,600 compounds, 81% hits | AID 652141; in the data active = inhibition above about 10%
# GDH-TPI dose = counter-screen for M. tuberculosis FBA inhibitors: GDH-TPI dose response; shares compounds with FBA Mtb inh; GDH-TPI coupled enzyme assay, fluorescence, artifact counterscreen; IC50, µM; 170 compounds, 79% hits; AID 652145; call rule not given here
# An asterisk follows results filed as active; ? = inconclusive; . = not tested or not shown; + = active, no number. In the library only some 3.5% were active in any assay of this set; here they are far more common. Cut-off read from the data, not from the text of the source, unless noted: active = inhibition above about 27%; inactive = the rest.
SMILES,Mtb betalactam,Rv3671c protease,FBA Mtb inh,GDH-TPI counter-1,UGM FP inh,Mtb FBA confirm,GDH-TPI counter-2,others
Cc1c(Cc2ccccc2)c(=O)oc2cc(OCC(=O)N[C@@H](Cc3ccccc3)C(=O)O)ccc12,-3,5,92*,10,-2,165*,136*,
CC1Sc2ccc(C(=O)NCc3ccccn3)cc2NC1=O (stereo not given),5,-10,-2,-1,-1,.,.,
Clc1ccc(N(CC2CO2)CC2CO2)cc1 (stereo not given),.,.,-2,5,.,.,.,
COc1ccc(S(=O)(=O)N(CCCN2CCCC2=O)Cc2cc3c(C)cc(C)cc3[nH]c2=O)cc1,.,.,33*,29,.,13,8,GDH-TPI dose=>10
O=C(COC(=O)/C=C/c1ccccc1Cl)NC(=O)NCc1ccccc1,-5,-1,-2,13,-1,.,.,
O=C(NC1CCCCCC1)c1ccco1,0,5,-2,9,0,.,.,
COc1ccc(/C=N/NC(=O)c2nc(Cl)c(Cl)c(N)c2Cl)cc1COc1ccccc1F,60,-14,25,20,1,.,.,
N#CCCN(C(=O)COc1ccc(F)cc1Br)c1ccccc1F,8,5,28*,-6,-4,20,-4,GDH-TPI dose=>10
COc1ccc(/C=C(/NC(=O)c2cccs2)C(=O)NC(C)(C)C)cc1OC,2,2,-3,13,1,.,.,
COc1ccccc1NC(=O)NNC(=O)c1ccc2ccccc2c1O,16,.,32*,6,3,143*,113*,
COCCCNC(=O)c1cc2c(=O)n3cccc(C)c3nc2s1,0,-6,65*,19,-2,66*,47*,
CCOC(=O)CCc1c(C)c2ccc(OCC(=O)OC(C)C)cc2oc1=O,8,0,67*,13,0,54*,41*,
CC(C)c1ccc(OCCCCN2CCCCC2)cc1,-4,0,98*,-1,1,130*,106*,
COC(=O)c1sccc1NC(=O)CSCCc1ccccn1,8,7,0,3,-1,.,.,
Cc1oc(-c2ccccc2)nc1C(=O)OCC(=O)NCc1ccccc1,-1,1,6,3,-3,.,.,
Nc1cc(Cl)ccc1C(=O)OCC(=O)NC(=O)NCc1ccccc1,-1,-2,30*,4,1,63*,49*,
CCCCN(C)C(=O)C1CCC(CNS(=O)(=O)c2ccc3c(c2)CC(C)N3C(=O)C2CC2)CC1 (stereo not given),-3,0,-2,4,1,.,.,
COc1ccc(COc2cc(-c3cccc(OC)c3)nc3ccc(NC(=O)C(C)C)cc23)cc1,-5,-30,43*,4,1,87*,71*,
COc1cccc2[nH]c(=O)c(-c3ccccc3)cc12,3,-7,71*,9,-1,47*,39*,
CCN1c2ccccc2-c2nc3ccccc3n2C1c1ccncc1 (stereo not given),-14,3,14,12,-1,.,.,
COc1cc(C2Nc3ccccc3C(=O)N2c2ccc(Cl)cc2)c(Cl)cc1OCC(=O)O (stereo not given),-6,5,70*,0,1,115*,83*,
NC(=O)C1CCN(C(=O)CC2(CC(=O)O)CCCC2)CC1,3,14,6,6,-1,.,.,
COc1ccccc1C1CN(c2ccccc2)N=C1c1cccs1 (stereo not given),3,-1,85*,7,-4,4,-5,
O=c1ccnc(Nc2ccc([N+](=O)[O-])cc2)[nH]1,-7,3,-1,13,1,.,.,
Cn1c(/C(C#N)=C(\O)c2ccc([N+](=O)[O-])cc2)nc2ccccc21,3,0,1,-6,-1,.,.,
SMILES,Mtb betalactam,Rv3671c protease,FBA Mtb inh,GDH-TPI counter-1,UGM FP inh,Mtb FBA confirm,GDH-TPI counter-2,others
Cc1cc2[nH]c(=O)c(=O)[nH]c2cc1S(=O)(=O)NCc1ccccc1,0,-2,33*,7,0,72*,65*,
COc1ccc(NC(=O)CCCCCn2nnc3ccccc3c2=O)cc1,41,.,7,-6,-3,.,.,
Cc1sc2ncnc(SCC(=O)NCC3CCCO3)c2c1C (stereo not given),-1,-6,2,6,1,.,.,
CCOC(=O)C1CCc2c(ccc3ccccc23)N1CCC#N (stereo not given),.,.,56*,-1,.,2,-4,
Cc1csc(=NC(=O)c2ccccc2)n1C,1,6,0,10,2,.,.,
COc1ccc(/C=N/n2cnc3c([nH]c4ccc(F)cc43)c2=O)cc1CN1CCCC1,-5,-2,0,10,1,.,.,
CCOc1cccc(-c2cnc3cccnn23)c1,.,.,73*,16,.,-3,-6,
CN(CC(=O)Nc1cccc(F)c1)C(=O)c1cc(-c2ccco2)nc2ccccc12,-1,1,75*,11,-1,+,170*,
Cc1ccccc1S(=O)(=O)N1C[C@H]2[C@H]3C(=O)N(C4CCCCC4)C(=O)[C@H]3CC(=O)[C@H]2[C@@H]1c1ccc(Cl)cc1,.,.,-1,.,.,.,.,
CC(Oc1ccc2c3c(c(=O)oc2c1)CCCC3)C(=O)NCc1ccncc1 (stereo not given),5,2,51*,-6,7,7,-3,
COc1ccc(S(=O)(=O)NCc2cccnc2)c(Cl)c1Cl,.,.,-1,12,.,.,.,
CC1=CC(c2ccccc2)n2nc(NS(=O)(=O)c3ccc(C)cc3)nc2N1 (stereo not given),-1,-4,49*,14,0,22,15*,
CN(C(=O)c1ccncc1)c1nnc(-c2ccncc2)s1,16,4,43*,1,-1,92*,81*,
O=C1CCCc2sccc2N1,-1,1,-4,-2,-2,.,.,
COc1ccc(-c2nnc(-c3cc(OC)c(OC)c(OC)c3)o2)cc1OC,7,-9,89*,20,-1,40*,28*,
COc1ccc(-c2coc3c(CN4CCOCC4)c(O)ccc3c2=O)cc1,3,-1,41*,8,2,63*,50*,
COc1ccccc1-c1nc(-c2cccc(C)c2)no1,52,-2,81*,1,-3,76*,54*,
Nc1nc(COC(=O)C2CC(=O)N(CCc3ccccc3)C2)nc(Nc2ccccc2)n1 (stereo not given),4,0,-3,2,0,.,.,
COc1cccc(N2CCN(C(=O)c3cc4c(s3)-c3ccccc3OC4)CC2)c1,1,-12,5,9,-1,.,.,
CCOc1ccc(-n2nc(C(=O)NCCOC)c3ccccc3c2=O)cc1,-4,-5,68*,6,-2,+,191*,
Cc1cccn2c(=O)c3cc(C#N)c(=N)n(CCCN4CCOCC4)c3nc12,-17,-7,62*,2,?,+,+,
CN1CCc2c(sc(/N=C/c3ccco3)c2C(N)=O)C1,-12,0,40*,21,2,42*,24*,

# From PubChem BioAssay
